Key:
[1] = test system: Human papillomavirus type 1a protein E7 (residues 44-93); assay: small molecules binding HPV E7 44-93 – biochemical, small-molecule microarray, residues 44-93, 635 nm fluorescence, primary screen (AID 1108); conditions: fluorescence 635 nm, higher = more signal;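 further: E7 fragment applied at 1 µg/mL in TBST for 1 h at 4 C; score combines spot fluorescence with its signal to noise ratio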
[2] = hepatitis C replication reporter changes, two-sided – Huh7 cells, luciferase reporter, HCV replication inhibitor project, primary screen (AID 1109); conditions: Huh7 HCV replicon luciferase reporter, 48 h; higher = more signal;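 further: huh7 hepatoma cells harbouring a luciferase neomycin HCV replicon reporter; luciferase luminescence as measure of HCV replicon replication; test concentration not given here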
[3] = biological target: Left-right determination factor 2 (Homo sapiens) (UniProt O00292); assay: small molecules binding LEFTY2 protein – biochemical, small-molecule microarray, 635 nm fluorescence scan, primary screen (AID 1110); conditions: higher = more signal
Chain of Left-right determination factor 2 (Homo sapiens) (O00292 whole entry, looked up): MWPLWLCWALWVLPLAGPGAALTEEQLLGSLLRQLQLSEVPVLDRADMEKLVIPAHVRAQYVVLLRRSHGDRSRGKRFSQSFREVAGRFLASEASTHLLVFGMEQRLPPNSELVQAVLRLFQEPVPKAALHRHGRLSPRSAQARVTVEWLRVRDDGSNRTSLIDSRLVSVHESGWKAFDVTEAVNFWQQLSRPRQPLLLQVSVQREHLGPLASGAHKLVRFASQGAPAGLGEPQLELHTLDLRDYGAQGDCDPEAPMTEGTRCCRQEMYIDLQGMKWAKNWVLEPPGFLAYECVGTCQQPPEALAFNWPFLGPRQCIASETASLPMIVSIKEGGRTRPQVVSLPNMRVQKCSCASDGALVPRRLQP

[4] = biological target: Calmodulin-1 (Homo sapiens) (UniProt P0DP23); assay: small molecules binding calmodulin-1 with EGTA – biochemical, small-molecule microarray, Cy5-labelled CALM1, profiling panel (AID 1111); conditions: Cy5-CALM1 binding fluorescence, higher = more signal;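 further: labelled calmodulin applied in Tris saline Tween buffer holding calcium plus EGTA and DTT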
[5] = biological target: Calmodulin-1 (Homo sapiens) (UniProt P0DP23); assay: small molecules binding Ca-loaded calmodulin-1 – biochemical, small-molecule microarray, Cy5-labelled CALM1, plus calcium, artefact control for SMM control-protein annotation, profiling panel (AID 1112); conditions: Cy5-CALM1 binding fluorescence, higher = more signal;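 further: score merges spot fluorescence with signal to noise from triplicate slides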
[6] = probe aWnt5a binding to arrayed compounds – biochemical, biotinylated probe, 635/667 nm fluorescence, primary screen (AID 1113); conditions: small-molecule microarray, higher = more signal;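 further: score merges 667 nm fluorescence intensity with signal-to-noise per printed feature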
[7] = probe aShh binding to arrayed compounds – biochemical, biotinylated probe, 635/667 nm fluorescence, primary screen (AID 1114); conditions: small-molecule microarray, higher = more signal;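 further: probe is biotin-labelled aShh protein from a stem cell growth factor screen; measures binding of labelled protein to compounds printed on the slide; score merges feature fluorescence at 667 nm with signal-to-noise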
[8] = probe aNog binding to arrayed compounds – biochemical, biotinylated probe, 635/667 nm fluorescence, primary screen (AID 1115); conditions: small-molecule microarray, higher = more signal;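 further: probe is biotinylated aNog protein used at 0.15 µg/mL for 1 h at 4 C; z-score combines 667 nm fluorescence of each spot with its signal to noise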
[9] = biological target: Torsin-1A-interacting protein 1 (Homo sapiens) (UniProt Q5JTV8); assay: compound microarray binding of lysate hLAP1 – cell lysate, small-molecule microarray, COS7 lysate, 635/667 nm fluorescence, primary screen (AID 1116); conditions: 635 nm fluorescence, higher = more signal
Chain of Torsin-1A-interacting protein 1 (Homo sapiens) (Q5JTV8 whole entry, looked up): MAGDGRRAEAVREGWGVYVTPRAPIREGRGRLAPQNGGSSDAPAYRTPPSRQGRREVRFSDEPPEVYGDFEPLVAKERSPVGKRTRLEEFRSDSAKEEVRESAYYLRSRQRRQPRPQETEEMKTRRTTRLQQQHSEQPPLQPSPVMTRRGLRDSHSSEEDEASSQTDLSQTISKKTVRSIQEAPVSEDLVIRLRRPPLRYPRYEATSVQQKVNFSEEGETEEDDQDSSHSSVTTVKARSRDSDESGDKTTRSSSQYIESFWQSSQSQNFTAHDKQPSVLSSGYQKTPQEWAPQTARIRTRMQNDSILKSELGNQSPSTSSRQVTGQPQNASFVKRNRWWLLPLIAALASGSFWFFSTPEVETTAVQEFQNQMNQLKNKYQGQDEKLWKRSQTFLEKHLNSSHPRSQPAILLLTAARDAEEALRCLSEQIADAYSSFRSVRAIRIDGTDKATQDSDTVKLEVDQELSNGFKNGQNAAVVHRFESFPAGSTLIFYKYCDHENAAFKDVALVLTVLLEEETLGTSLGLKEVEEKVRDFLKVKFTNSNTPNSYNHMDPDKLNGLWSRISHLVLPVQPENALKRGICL

[10] = biological target: Alpha-bungarotoxin (Bungarus multicinctus) (UniProt P60615); assay: compounds binding labelled alpha-BTX control protein – biochemical, small-molecule microarray, Alexa647 label, 635/667 nm fluorescence, artefact control for SMM control protein annotation, profiling panel (AID 1117); conditions: alpha-BTX-A647 binding fluorescence, higher = more signal
Chain of Alpha-bungarotoxin (Bungarus multicinctus) (P60615 whole entry, looked up): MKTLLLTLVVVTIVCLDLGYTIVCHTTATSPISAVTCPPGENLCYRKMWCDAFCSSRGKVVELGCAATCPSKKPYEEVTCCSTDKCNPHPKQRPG

## CCCC[C@@H]1C[C@H]1[C@@H](NC(=O)c1ccc(-c2ccccc2)cc1)c1ccc(-c2ccccc2)cc1
[1]
  composite z-score: 0.511
[2]
  z-score: -0.787
[3]
  composite z-score: 0.848
[4]
  composite z-score: 0.212
[5]
  composite z-score: -0.836
[6]
  composite z-score: -0.0459
[7]
  composite z-score: 1.37
[8]
  composite z-score: -0.435
[9]
  composite z-score: 0.285
[10]
  composite z-score: 0.364

## O=C1OCCC=C[C@H]2OC34C=CCN(Cc5ccccc5)C(=O)[C@H]3N(CCCO)C(=O)[C@@H]4C12 (stereo not given in full)
[1]
  composite z-score: -0.786
[2]
  z-score: -0.0946
[3]
  composite z-score: -0.424
[4]
  composite z-score: -0.438
[5]
  composite z-score: 0.0072
[6]
  composite z-score: -0.164
[7]
  composite z-score: -0.206
[8]
  composite z-score: -0.0602
[9]
  composite z-score: 0.0647
[10]
  composite z-score: -0.473

## Cc1ccc(S[C@]2(C(=O)NCC(C)C)CC(=O)N(Cc3ccccc3Cl)[C@@H]2c2ccc(CO)cc2)cc1
[1]
  composite z-score: -0.411
[2]
  z-score: -1.73
[3]
  composite z-score: -1.46
[4]
  composite z-score: -0.476
[5]
  composite z-score: -0.115
[6]
  composite z-score: -0.228
[7]
  composite z-score: -0.181
[8]
  composite z-score: -0.618
[9]
  composite z-score: -1.08
[10]
  composite z-score: 0.86

## Cc1ccc(S[C@]2(C(=O)NCc3ccccc3)CC(=O)N(Cc3ccccc3Cl)[C@@H]2c2ccc(CO)cc2I)cc1
[1]
  composite z-score: -0.173
[2]
  z-score: -1.74
[3]
  composite z-score: -2.11
[4]
  composite z-score: -0.162
[5]
  composite z-score: 0.137
[6]
  composite z-score: -0.124
[7]
  composite z-score: -0.426
[8]
  composite z-score: -0.581
[9]
  composite z-score: 0.0931
[10]
  composite z-score: 1.7

## O=C1N(CCS(=O)(=O)c2ccccc2)Cc2ccccc2[C@H]2OC(c3ccc(OCCCO)cc3)=N[C@@]12CCS(=O)(=O)c1ccccc1
[1]
  composite z-score: 0.961
[2]
  z-score: -1.55
[3]
  composite z-score: 0.558
[4]
  composite z-score: 1.25
[5]
  composite z-score: 0.38
[6]
  composite z-score: 0.115
[7]
  composite z-score: 0.0348
[8]
  composite z-score: 0.763
[9]
  composite z-score: 1.41
[10]
  composite z-score: 1.97

## C=C(CCCC)C(=O)CC[C@H](OC(=O)c1cccnc1)c1cccc(OCCO)c1
[1]
  composite z-score: 0.343
[2]
  z-score: -3.04
[3]
  composite z-score: 0.0112
[4]
  composite z-score: -0.538
[5]
  composite z-score: -0.993
[6]
  composite z-score: -0.0107
[7]
  composite z-score: -0.0035
[8]
  composite z-score: -0.356
[9]
  composite z-score: 0.479
[10]
  composite z-score: -0.0331

## CC(C)N1C(=O)[C@@]2(c3ccc([N+](=O)[O-])cc3)CC(=O)N(CC34CC5CC(CC(C5)C3)C4)[C@@H]2c2ccc(CO)cc21
[1]
  composite z-score: -1.28
[2]
  z-score: -1.21
[3]
  composite z-score: -1.36
[4]
  composite z-score: -0.251
[5]
  composite z-score: 0.134
[6]
  composite z-score: -0.316
[7]
  composite z-score: -0.208
[8]
  composite z-score: 0.705
[9]
  composite z-score: -0.742
[10]
  composite z-score: -0.12

## COc1ccc(C#Cc2ccc3c(c2)[C@]2(C(=O)N3)[C@H](C(=O)NC[C@H](O)c3ccccc3)[C@H]3C(=O)O[C@H](c4ccccc4)[C@H](c4ccccc4)N3[C@@H]2c2ccc(OCCO)cc2)cc1
[1]
  composite z-score: 1.43
[2]
  z-score: -2.13
[3]
  composite z-score: 0.965
[4]
  composite z-score: 0.841
[5]
  composite z-score: -0.203
[6]
  composite z-score: 0.0037
[7]
  composite z-score: 0.327
[8]
  composite z-score: -0.611
[9]
  composite z-score: 0.952
[10]
  composite z-score: 1.76

## COC(=O)[C@@]1(Cc2ccc(F)cc2)[C@H]2c3cc(C(=O)N4CCCC4)n(Cc4cccc5ccccc45)c3C[C@H]2CN1C(=O)c1ccccc1
[1]
  composite z-score: 1.37
[2]
  z-score: -1.37
[3]
  composite z-score: -0.201
[4]
  composite z-score: 1.23
[5]
  composite z-score: 0.0721
[6]
  composite z-score: 0.0859
[7]
  composite z-score: 0.111
[8]
  composite z-score: 1.36
[9]
  composite z-score: 1.84
[10]
  composite z-score: 1.07

## C=CCC(OC(C)=O)[C@@H]1[C@@H](N(Cc2ccc(-c3ccccc3)cc2)C(=O)Cc2ccc(F)cc2)c2cc(OCCCO)ccc2N1C(=O)c1ccc2ccccc2n1 (stereo not given in full)
[1]
  composite z-score: -0.689
[2]
  z-score: -0.213
[3]
  composite z-score: -0.456
[4]
  composite z-score: 0.168
[5]
  composite z-score: 0.72
[6]
  composite z-score: -0.0125
[7]
  composite z-score: -0.206
[8]
  composite z-score: -0.395
[9]
  composite z-score: 0.79
[10]
  composite z-score: 0.414

## CC(=O)C1=CCC(c2ccccc2)N(S(=O)(=O)c2ccc(C)cc2)C1 (stereo not given)
[1]
  composite z-score: 1.41
[2]
  z-score: -0.975
[3]
  composite z-score: 0.034
[4]
  composite z-score: -0.105
[5]
  composite z-score: -0.163
[6]
  composite z-score: -0.0758
[7]
  composite z-score: 0.156
[8]
  composite z-score: 0.471
[9]
  composite z-score: 1.28
[10]
  composite z-score: 0.19

## CC(C)N1C(=O)C[C@@](C(=O)NCc2ccccc2)(c2ccc([N+](=O)[O-])cc2)[C@H]1c1ccc(CO)cc1
[1]
  composite z-score: 1.37
[2]
  z-score: -0.0323
[3]
  composite z-score: -0.57
[4]
  composite z-score: -0.47
[5]
  composite z-score: -0.602
[6]
  composite z-score: -0.0894
[7]
  composite z-score: -0.13
[8]
  composite z-score: -0.498
[9]
  composite z-score: 1.99
[10]
  composite z-score: -0.148

## C=CCOC(=O)[C@@H]1[C@H]2C(=O)O[C@H](c3ccccc3)[C@H](c3ccccc3)N2[C@H](c2ccc(OCCOC(=O)[C@@H]3C[C@@H]4C(=O)NCC(=O)N4[C@@H]3c3cccc(OCCO)c3)cc2)[C@@]12C(=O)Nc1ccc(I)cc12
[1]
  composite z-score: 1.43
[2]
  z-score: -1.54
[3]
  composite z-score: 0.949
[4]
  composite z-score: 0.689
[5]
  composite z-score: -0.0508
[6]
  composite z-score: -0.0735
[7]
  composite z-score: -0.043
[8]
  composite z-score: 1.07
[9]
  composite z-score: -1.86
[10]
  composite z-score: 1.75

## O=C1OCC=C[C@H]2OC34C=CCN(c5ccc(Cl)cc5)C(=O)[C@H]3N(CCCCCCO)C(=O)[C@@H]4[C@@H]12 (stereo not given in full)
[1]
  composite z-score: -0.851
[2]
  z-score: -0.493
[3]
  composite z-score: -1.21
[4]
  composite z-score: -0.123
[5]
  composite z-score: 0.174
[6]
  composite z-score: -0.128
[7]
  composite z-score: 0.0062
[8]
  composite z-score: 0.46
[9]
  composite z-score: -0.143
[10]
  composite z-score: -1.34

## COCCOC(=O)N1C(=O)[C@@]2(c3cc(C#CCCO)ccc31)[C@H](C(=O)NC[C@H](O)c1ccccc1)[C@H]1C(=O)O[C@H](c3ccccc3)[C@H](c3ccccc3)N1[C@@H]2c1ccc(O)cc1
[1]
  composite z-score: 0.727
[2]
  z-score: -0.485
[3]
  composite z-score: -0.186
[4]
  composite z-score: 0.302
[5]
  composite z-score: 0.262
[6]
  composite z-score: -0.0519
[7]
  composite z-score: -0.416
[8]
  composite z-score: -0.0784
[9]
  composite z-score: 1.11
[10]
  composite z-score: 0.476

## COCCCNC(=O)[C@@]1(C)c2ccccc2C(=O)N(Cc2cc(C(F)(F)F)cc(C(F)(F)F)c2)[C@H]1c1ccc(CO)cc1
[1]
  composite z-score: 1.32
[2]
  z-score: 0.261
[3]
  composite z-score: -1.8
[4]
  composite z-score: 0.0356
[5]
  composite z-score: 0.378
[6]
  composite z-score: -0.154
[7]
  composite z-score: -0.0626
[8]
  composite z-score: 0.583
[9]
  composite z-score: -0.235
[10]
  composite z-score: 1.41

## O=C1O[C@@H](c2ccccc2)[C@@H](c2ccccc2)N2[C@@H](c3ccccc3OCCO)[C@]3(C(=O)Nc4ccc(C#CC5(O)CCCCCC5)cc43)[C@@H](C(=O)Nc3nc4ccccc4s3)[C@H]12
[1]
  composite z-score: 1.38
[2]
  z-score: -3.09
[3]
  composite z-score: 0.628
[4]
  composite z-score: 0.688
[5]
  composite z-score: 0.226
[6]
  composite z-score: -0.0495
[7]
  composite z-score: -0.0685
[8]
  composite z-score: -0.0065
[9]
  composite z-score: 0.367
[10]
  composite z-score: 0.744

— PubChem BioAssay
